Results reported in PubChem BioAssay AID651692 (Broad Institute, 2012).
Results with a measured potency or affinity are listed apart. Activity calls are given as the source filed them.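 Rule for the calls: active = fitted half-maximal concentration for loss of cell signal no higher than twice the top valid tested concentration; inconclusive = flat curve at 30 to 70% inhibition, or poor fit; inactive = flat within 30%, signal rise, or potency above limit.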

Assay: cytotoxicity toward MDA-MB-231 breast cancer cells – cell-based, CellTiter-Glo luminescence, cherry-pick, cytotoxicity control for RAD54 inhibitor project, dose response (AID 651692);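 note: more negative values mean stronger loss of viable cell signal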
Conditions: MDA-MB-231 viability, 24 h; series mostly up to 26 µM

Compound | outcome
CN1CCN(c2ccc(Nc3ccnc4cc(Cl)ccc34)cc2)CC1 | inactive
CN1CCN(c2nc(-c3cccnc3)nc3ccccc23)CC1 | inactive
CC1CCCCN1CCNC(=O)c1cc2c(=O)n(C)c3ccccc3c2n1C (stereo not drawn) | inactive
Nc1ccc(-c2nc3c(ccc4ccccc43)[nH]2)cc1 | inactive
CCCCN(C)CCNC(=O)c1cc2cc3ccc(OC)cc3nc2o1 | inactive
CN(C)CCCN(C(=O)c1ccco1)c1nc(-c2ccc(Cl)cc2)cs1 | inactive
CN1CCC[C@H]1CCNc1ccc2c(=O)c3ccccc3n(C)c2c1 | inactive
CCCN1CCN(CCCNC(=S)Nc2ccc3nc(N4CCN(CC)CC4)cc(C)c3c2)CC1 | inactive
CN(C)CCN(C(=O)c1ccco1)c1nc2cc3c(cc2s1)OCCO3 | inactive
CN(C)CCNC(=O)c1cc2c(=O)n(C)c3ccccc3c2n1C | inactive
CN(C)CCCNc1c2c(nc3ccccc13)CCC2 | inactive
CCCCN(CC)CCCNC(=O)c1cc2c(-c3ccc(OC)c(OC)c3)nn(C)c2s1 | inactive
CCOCCCn1c(=N)c(C(=O)NCCN2CCOCC2)cc2c(=O)n3cccc(C)c3nc21 | inactive
CC(=O)Nc1cc(-c2ccc(N3CCN(C)CC3)cc2)cn2c(-c3ccc(S(C)(=O)=O)cc3)cnc12 | inactive
CCN1CCN(c2cc(C)c3cc(NC(=S)N4CCCC(C)C4)ccc3n2)CC1 (stereo not drawn) | inactive
Cc1ccc(S(=O)(=O)N2CCOCC2)c(C)c1NS(C)(=O)=O | inactive
CN(C)CCCNc1nc(-c2ccc(Cl)cc2)nc2ccccc12 | inactive
OCCN1CCN(c2ncnc3sc(-c4ccccc4)cc23)CC1 | inactive
